AC50 and outcome data for 33 compounds are collected here from PubChem BioAssay.

Records with an inconclusive call do not appear. Calls of active or inactive are those of the source. Unless noted, cut-off not given; nearly all actives show AC50 up to about 23 µM.

The first assay can be described thus: growth inhibition of DIPG glioma cells, dose response, cell-based, SU-DIPG-IV, MIPE4.0, CellTiter-Glo, qHTS (AID 1347063; cut-off not given, nearly all actives have AC50 up to about 30 µM;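 further: compound exposure lasted 48 hours before the viability readout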). The settings on record: SU-DIPG-IV viability, CellTiter-Glo ATP luminescence. (In ATP-based viability assays light output follows the ATP content of the culture.)
Broadly, the AC50 is the midpoint of the concentration-response curve, whichever way the signal moves. In the case of `CC(N[C@H]1CCCC[C@@H]1NC(=O)c1ccc(Cl)cc1)c1cccc2ccccc12` (stereo partly drawn), the AC50 was 0.148 µM (active). As for `C/C(O)=C(\C#N)C(=O)Nc1ccc(C(F)(F)F)cc1`, the call was inactive.

As for `CN1N=C(N)c2cn([C@@H]3O[C@H](COP(=O)(O)O)[C@@H](O)[C@H]3O)c3ncnc1c23`, the AC50 was 0.372 µM (active). On to `CNC(=O)c1cccc(-c2ccc3c(N4CCOC[C@@H]4C)nc(N4CCOC[C@@H]4C)nc3n2)c1`, for which the AC50 was 0.0209 µM (active). In the case of `COc1ccc(-c2ccc3c(N4CCOCC4)nc(N4C[C@@H](C)O[C@@H](C)C4)nc3n2)cc1CO`, the concentration at half-maximal activity (AC50) was 0.332 µM (active).

With `CCOc1cc2ncc(C#N)c(Nc3ccc(OCc4ccccn4)c(Cl)c3)c2cc1NC(=O)/C=C/CN(C)C`, the AC50 is 0.148 µM (active). The same measure, in the same setting: the value for `N#CCNC(=O)c1ccc(-c2ccnc(Nc3ccc(N4CCOCC4)cc3)n2)cc1` was 20.9 µM (active); that for `COC(=O)c1ccc2c(C(=Nc3ccc(N(C)C(=O)CN4CCN(C)CC4)cc3)c3ccccc3)c(O)[nH]c2c1` was 9.35 µM (active); that for `COc1cc2nccc(Oc3ccc(NC(=O)Nc4cc(C)on4)c(Cl)c3)c2cc1OC` was 18.7 µM (active).

The nature of another assay: growth inhibition of DIPG glioma cells, dose response, cell-based, SU-DIPG-XIII, MIPE5.0, CellTiter-Glo, qHTS (AID 1347064).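 On AC50: cells exposed to compound for 48 hours before the viability read.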 The settings on record: SU-DIPG-XIII viability, CellTiter-Glo ATP luminescence.
On to `O[C@@H](COc1cccc2ncccc12)CN1CCN(C2c3ccccc3[C@@H]3[C@H](c4ccccc42)C3(F)F)CC1` (stereo partly drawn), for which the AC50 is 23.5 µM (active). As for `NCc1c[nH]c(=S)n1[C@H]1CCc2c(F)cc(F)cc2C1`, the call was inactive. `C[C@H]1[C@H](O)O[C@@H]2O[C@@]3(C)CC[C@H]4[C@H](C)CC[C@@H]1[C@@]24OO3`: the AC50 was 4.68 µM (active).

Turning to `Cc1cc(Nc2cc(CN3CCOCC3)c3nc(C)c(Cc4ccc(Cl)cc4F)n3n2)n[nH]1`, the half-maximal activity concentration (AC50) is 10.5 µM (active). In the case of `COc1cc(F)c(C(C)C)cc1-c1ccc(C(F)(F)F)cc1CN1C(=O)O[C@H](c2cc(C(F)(F)F)cc(C(F)(F)F)c2)[C@@H]1C`, the compound was called inactive. Still for that read-out and setting: with `COc1cc(C(C)C)c(Oc2cnc(NC(CO)CO)nc2N)cc1I` the entry was “inactive”. Turning to `CC1=C[C@@H]2[C@H]([C@@H](O)C[C@@]3(C)[C@H]2C[C@@H](C)[C@]3(O)C(=O)CO)[C@@]2(C)Cc3cnn(-c4ccccc4)c3C=C12`, the AC50 was 9.34 µM (active). In the case of `CCN(CC)CCCCNc1ncc2c(n1)N(C)C(=O)N(c1c(Cl)c(OC)cc(OC)c1Cl)C2`, the AC50 is 0.263 µM (active). Consider `COc1ccccc1[C@H](c1cccc2ccccc12)[C@@](C)(C#N)C(=O)N1CCC(c2cccc(C(F)(F)F)c2)CC1`, for which the outcome was inactive. Regarding `O=C(Nc1ccccc1-c1cn2c(CN3CCNCC3)csc2n1)c1cnc2ccccc2n1`, the AC50 was 2.09 µM (active). On the same count and under the same terms, with `COc1cc(C)c(Sc2cnc(NC(=O)c3ccc(CNC(C)C(C)C)cc3)s2)cc1C(=O)N1CCN(C(C)=O)CC1` (stereo not drawn) the figure was 8.33 µM (active). For the compound `CC(C)C[C@@H](N)[C@H](O)C(=O)N[C@H](C(=O)N[C@H](C(=O)N[C@@H](CC(=O)O)C(=O)O)C(C)C)C(C)C`, the compound was called inactive. In the case of `N#Cc1c(NC(=O)c2cccc3ccccc23)sc2c1CCCC2`, the AC50 is 1.32 µM (active).

On to `CC(C)CNc1ccnc(NCc2csc(-c3ccccc3)n2)n1`, for which the AC50 was 14.8 µM (active). Consider `COc1c(OCCCN2CCOCC2)ccc2c3n(c(=NC(=O)c4cnc(N)nc4)nc12)CCN3`, for which the AC50 was 0.27 µM (active).

Consider `COc1ccc(-c2ccc3c(N4CCOC[C@@H]4C)nc(N4CCOC[C@@H]4C)nc3n2)cc1CO`, for which the AC50 was 0.661 µM (active).

On to `COc1cccc2cc(-c3nc(C4CCC(C(=O)O)CC4)n4ncnc(N)c34)[nH]c12` (stereo not drawn), for which the AC50 is 3.72 µM (active).

Consider `COc1ccc2c(c1)CC[C@@H]1[C@@H]2CC[C@]2(C)[C@@H](NCCCCCCN3C(=O)C=CC3=O)CC[C@@H]12`, for which the result was inactive. As to `CC(C)c1cc(C(C)C)c(CC(=O)NS(=O)(=O)Oc2c(C(C)C)cccc2C(C)C)c(C(C)C)c1`, the AC50 was 13.2 µM (active). Turning to `CC1(C)CCC2=C(O1)c1ccccc1C(=O)C2=O`, the AC50 was 6.61 µM (active). For the compound `Nc1nc(Nc2ccc(S(N)(=O)=O)cc2)nn1C(=O)c1c(F)cccc1F`, the AC50 is 4.68 µM (active).

In the case of `CC[C@@]1([C@@H]2O[C@@H]([C@H]3O[C@@](O)(CO)[C@H](C)C[C@@H]3C)C[C@@H]2C)CC[C@H]([C@]2(C)CC[C@]3(C[C@H](O)[C@@H](C)[C@@H]([C@@H](C)[C@@H](OC)[C@H](C)C(=O)O)O3)O2)O1`, the AC50 is 0.456 µM (active). Turning to `CC(=O)O/N=C1/C(c2c(O)[nH]c3cc(Br)ccc23)=Nc2ccccc21`, the AC50 is 20.9 µM (active). In the case of `Cc1ccc(F)c(NC(=O)Nc2ccc(-c3cccc4[nH]nc(N)c34)cc2)c1`, the AC50 is 7.42 µM (active).
